Several values for one entry are separate records, joined by “and”; a condition that tells them apart may be missing. Identical values can stand only once. Activity calls are given as the source filed them. The rule behind the calls is not given here.
Biological target: Nuclear receptor subfamily 1 group I member 2 (Rattus norvegicus) (UniProt Q9R1A7)
Experiment: qHTS assay for small molecule activators of the rat pregnane X receptor (rPXR) signaling pathway (AID 651751)
Conditions: rPXR reporter cells, luciferase (One-Glo), 24 h
Note: 0% is about no effect.

Sequence of Nuclear receptor subfamily 1 group I member 2 (Rattus norvegicus) (Q9R1A7 whole entry, looked up): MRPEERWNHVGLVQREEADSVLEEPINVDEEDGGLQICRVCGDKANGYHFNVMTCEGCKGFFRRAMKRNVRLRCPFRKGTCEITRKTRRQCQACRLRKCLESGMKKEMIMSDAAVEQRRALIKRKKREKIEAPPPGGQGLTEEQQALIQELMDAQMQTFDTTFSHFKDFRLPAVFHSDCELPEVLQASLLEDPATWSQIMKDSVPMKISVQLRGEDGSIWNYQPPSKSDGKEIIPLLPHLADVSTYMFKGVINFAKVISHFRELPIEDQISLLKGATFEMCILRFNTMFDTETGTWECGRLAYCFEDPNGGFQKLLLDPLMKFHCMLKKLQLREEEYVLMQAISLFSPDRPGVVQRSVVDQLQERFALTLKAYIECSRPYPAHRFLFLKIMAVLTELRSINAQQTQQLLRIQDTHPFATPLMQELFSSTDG

**Q.** With Cc1cc(NS(=O)(=O)c2ccc(N)cc2)no1 as the molecule, how does the max response read?
**A.** 3.86% (inactive)

**Q.** Which max response does the source give for OC(Cn1cncn1)(Cn1cncn1)c1ccc(F)cc1F here?
**A.** 4.95% (inactive)

**Q.** Which max response does the source give for CC1=NN(c2ccccc2)C(=O)C1 here?
**A.** 3.89% (inactive) and 0.779% (inactive)

**Q.** For Cc1ncc([N+](=O)[O-])n1CCO, which max response is on record?
**A.** 6.53% (inactive)

**Q.** Which max response does the source give for Cc1nnc(NS(=O)(=O)c2ccc(N)cc2)s1 here?
**A.** -0.291% (inactive)

**Q.** With O=C(O)c1cc(=O)[nH]c(=O)[nH]1 as the molecule, how does the max response read?
**A.** -3.54% (inactive)

Test system: not listed separately
Experiment: qHTS assay for small molecule activators of the human pregnane X receptor (PXR) signaling pathway (AID 720659)
Conditions: DPX-2 HepG2 CYP3A4-luciferase, 24 h; series mostly up to 92.3 µM

**Q.** For Cc1cc(NS(=O)(=O)c2ccc(N)cc2)no1, which outcome is on record?
**A.** inactive

**Q.** With Cc1ncc([N+](=O)[O-])n1CCO as the molecule, how does the outcome read?
**A.** inactive

**Q.** Which outcome does the source give for Cc1nnc(NS(=O)(=O)c2ccc(N)cc2)s1 here?
**A.** inactive

**Q.** Which outcome does the source give for Cc1noc(NS(=O)(=O)c2ccc(N)cc2)c1C here?
**A.** inactive

**Q.** With O=C(O)c1cc(=O)[nH]c(=O)[nH]1 as the molecule, how does the outcome read?
**A.** inactive

From PubChem BioAssay (NCATS)
